About 64,000 (15%) of roughly 420,000 compounds were called active. Another 27% or so got no clear call; they are omitted. The call rests on the fitted dose curve; in most records, active means well fitted inhibition curve with a large enough effect; inconclusive means small, poorly fitted or top-dose-only effect; inactive means flat fitted curve, though single readings scatter. Not all results are given here. Entries that show only a call come without a potency.
Potency means the concentration at half of the fitted maximal effect.

A short description of this test: qHTS for Inhibitors of human tyrosyl-DNA phosphodiesterase 1 (TDP1): qHTS in cells in absence of CPT. Further: nearly all actives have a fitted effect of over 55% in size. The following applies: DT40 Tdp1-/- hTDP1 cells, no CPT, ATP luminescence, 48 h; activity change, negative = growth inhibition: at 46.2 µM (top of the series). The procedure, abridged:
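Readout: luminescence from CellTiter-Glo after 30 min in the dark at RT. Cells: DT40 Tdp1-/- with stable hTDP1, 400/well. Exposure: compounds alone, ≥48 hr, 37 °C.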
On the technique in general: qHTS replaces the single test concentration by a dilution series.
For the molecule `COc1ccc(C2NC(=O)c3ccccc3N2)cc1` (stereo not given), the Potency result is “inactive”.

Take `CN(CC(=O)NCc1ccncc1)S(=O)(=O)c1ccc(Br)cc1`: the Potency result was “inactive”.

As to `Cc1ccc(NC(=O)c2ccc(Cl)nc2)cc1S(=O)(=O)N1CCOCC1`, the Potency is 8.2 µM (active).

For `O=C(Nc1ccc(Cl)cc1)c1ccsn1`, the Potency entry was “inactive”.

Regarding `Cc1oc2nc(SCC(=O)NCc3cccnc3)nc(N)c2c1C`, the Potency entry was “inactive”.

Turning to `CCOC(=O)c1cnc(-n2nc(C)cc2C)nc1-n1nc(C)cc1C`, the Potency entry was “inactive”.

On to `O=S(=O)(c1ccc(Br)cc1)c1nnn2c1nc(NC1CCCCCC1)c1sccc12`, for which the Potency entry is “inactive”.

As to `O=C(c1ccc(F)cc1)C1CCN(CCCCc2ccccc2)CC1`, the Potency was 26.6 µM (active).

Take `CC(=O)N1Cc2cc(C(=O)NCc3cccc(F)c3)nc(-c3cccc(C4=CCCCC4)c3)c2[C@H]1CCO`: the Potency was 16.4 µM (active).

Turning to `COc1ccc2ncc3c(-c4ccc(C)c(C)c4)nn(CC(=O)NC4CCCC4)c3c2c1`, the Potency is 6.51 µM (active).

On to `Cc1cccc(C(=O)NNC(=O)c2cccc([N+](=O)[O-])c2)c1`, for which the Potency result was “inactive”.

For `O=C1O/C(=C\c2ccc(O)cc2)C(O)=C1c1ccc(O)cc1`, the Potency entry is “inactive”.

Consider `CC1Cc2cc(S(=O)(=O)CCC(=O)Nc3ccc(F)c(Cl)c3)ccc2N1C(=O)C1CC1` (stereo not given), for which the Potency is 10.3 µM (active).

With `CCOC(=O)C1CCN(C(=O)C2CCN(S(=O)(=O)c3c(C)noc3C)CC2)CC1`, the Potency result was “inactive”.

Take `CN1CCN(C(=O)CCc2ncc(C(F)(F)F)cc2Cl)CC1`: the Potency entry is “inactive”.

As for `COc1ccc(NC(=O)c2cc(=O)[nH]c3ccccc23)cc1S(=O)(=O)N1CCOCC1`, the Potency result is “inactive”.

`COC(=O)[C@@H]1CC(O)CN1C(=O)C12CC3CC(CC(C3)C1)C2` (stereo not given in full): the Potency result is “inactive”.

Consider `C[C@H](CO)N1C[C@H](C)[C@@H](CN(C)C(=O)Nc2ccc3c(c2)OCO3)Oc2c(cccc2N(C)C)C1=O`, for which the Potency entry is “inactive”.

For the molecule `CCOc1c(Br)cc(/C=C2\C(=O)N(CCC#N)N=C2C)cc1OC`, the Potency is 29.1 µM (active).

As for `O=C(CSc1ccc(-c2cccs2)nn1)Nc1ccccc1F`, the Potency entry was “inactive”.

Consider `COc1cc(C(=O)NN(CCC#N)C2=NS(=O)(=O)c3ccccc32)cc(OC)c1OC`, for which the Potency entry is “inactive”.

As for `CC1CCC2(CC1)NC(=O)N(CC(=O)NCc1ccco1)C2=O` (stereo not given), the Potency entry was “inactive”.

For `O=C(Cc1ccc(F)cc1)N1CCN=C1SCc1cccc([N+](=O)[O-])c1`, the Potency entry was “inactive”.

`NC(=O)C1(N2CCCCC2)CCN(C(=O)c2ccc(C#Cc3ccccc3)o2)CC1`: the Potency result was “inactive”.

On to `CCOc1ccccc1NC(=O)C1CCC(CNc2c(N3CCOCC3)c(=O)c2=O)CC1` (stereo not given), for which the Potency result was “inactive”.

For the molecule `Cc1ccc(S(=O)(=O)N2CC(O)C[C@H]2C(=O)OCC(=O)Nc2ccc(N3CCOCC3)cc2)cc1C` (stereo not given in full), the Potency result was “inactive”.

Turning to `CS(=O)(=O)n1nc(-c2ccco2)nc1N`, the Potency result was “inactive”.

For `CCN(CC(=O)Nc1c(F)cccc1F)C(=O)CN1c2cccc3cccc(c23)S1(=O)=O`, the Potency entry is “inactive”.

In the case of `CC(C)Oc1ccc(CCc2n[nH]c(=S)n2Cc2ccccc2)cc1`, the Potency is 20.6 µM (active).

Regarding `O=C(c1ccco1)n1nc(-c2ccc(Cl)cc2)nc1NCc1ccccc1`, the Potency was 18.4 µM (active).

Regarding `O=C(CC1Oc2ccccc2NC1=O)NCCCN1CCN(Cc2ccccc2)CC1` (stereo not given), the Potency result was “inactive”.

With `O=C(O)c1ccc(/C=N/NC(=S)NCc2ccccc2)cc1`, the Potency result is “inactive”.

On to `CCn1c(C)c(C)c2cc(C(=O)NCCc3cc(OC)ccc3OC)ccc21`, for which the Potency was 14.6 µM (active).

Consider `Cc1cc2ncn(CCCCOc3ccccc3)c2cc1C`, for which the Potency was 14.6 µM (active).

As to `CC(/C=C/C1(O)C(C)CC(=O)CC1(C)C)OC1OC(CO)C(O)C(O)C1O` (stereo not given), the Potency result is “inactive”.

Take `C=CCOC(=O)C1=C(C)N=C2SCCC(=O)N2C1/C=C/c1ccccc1OC` (stereo not given): the Potency entry is “inactive”.

On to `Cc1ccc(S(=O)(=O)N2CCN(C(=O)COC(=O)c3c(C)cc(C)cc3C)CC2)c(C)c1`, for which the Potency was 10.3 µM (active).

As for `Cn1c(=NC(=O)C2CC2)sc2cc(F)cc(F)c21`, the Potency result is “inactive”.

On to `CC(=O)Nc1ccc(S(=O)(=O)N2CCn3cccc3C2C)cc1` (stereo not given), for which the Potency entry is “inactive”.

On to `CCn1c(SCC(=O)NC2CCCC2)nnc1-c1ccoc1C`, for which the Potency result was “inactive”.

As to `Cc1cc(NC(C)C)n2c(nc3ccccc32)c1C#N`, the Potency entry is “inactive”.

Take `Cc1ccc(N(C(=O)Cc2cccs2)C(C(=O)NCC2CCCO2)c2ccncc2)cc1` (stereo not given): the Potency entry is “inactive”.

With `CCOCCCNc1nc(-c2ccccc2)nc2ccccc12`, the Potency is 14.6 µM (active).

Consider `Cc1cc2c(cc1C)N(Cc1ccccc1)C1=NCCCN12`, for which the Potency is 13 µM (active).

Consider `Cc1cccc(N=Nc2c(O)[nH]c3ccc(F)cc23)c1`, for which the Potency result was “inactive”.

Turning to `Cc1ccc(N2CCN(C(=O)CCc3c(C)nc4c(c3C)c(=O)n(C)c(=O)n4C)CC2)c(C)c1`, the Potency result was “inactive”.

For `Cc1cccc(C)c1NC(=O)CCS(=O)(=O)c1cccc2nsnc12`, the Potency result is “inactive”.

With `COC(=O)c1c(NC(=O)c2c(Cl)cnn2C)sc(C)c1C`, the Potency result is “inactive”.

Take `CN(C)CCNC(=O)C(C(=O)c1ccccc1)n1ccccc1=O` (stereo not given): the Potency entry was “inactive”.

Turning to `O=C(NCc1cccc(C(F)(F)F)c1)c1cccc(S(=O)(=O)N2CCN(Cc3ccccc3)CC2)c1`, the Potency is 18.4 µM (active).

Turning to `CCN(CC)CCNC(=O)Cn1cnc2sc(C)c(S(=O)(=O)N3CCOCC3)c2c1=O`, the Potency entry is “inactive”.

On to `COC(=O)CN1C(C)=Nc2ccc(Br)cc2C1c1ccccc1` (stereo not given), for which the Potency result was “inactive”.

With `COc1cccc(CNc2nc(NCc3ccccc3OC)nc3ccsc23)c1`, the Potency was 9.2 µM (active).

Regarding `Cc1c(C(=O)OCC(=O)N2CCCC2=O)oc2ccccc12`, the Potency entry was “inactive”.

Regarding `O=C(Nc1ccc2nc(SCC(=O)N3CCc4ccccc43)sc2c1)c1ccccc1F`, the Potency result is “inactive”.

As for `Cc1cc(C)n(-c2c(F)c(F)c(COC(=O)c3ccccc3)c(F)c2F)n1`, the Potency result is “inactive”.

Turning to `Cc1ncn(C23CC4CC(CC(O)(C4)C2)C3)n1`, the Potency result was “inactive”.

For `COC(=O)c1ccc2nc(-c3ccc(Cl)cc3)c(Cc3cccc(F)c3)n2c1`, the Potency was 23.1 µM (active).

Regarding `Cc1ccc(NC(=O)CSCC(=O)N2CCOCC2)cc1`, the Potency entry was “inactive”.

With `CC(=O)NCCn1c(SCC(=O)Nc2ccc(C)cc2)nc2ccccc2c1=O`, the Potency result was “inactive”.

The record behind these values is PubChem BioAssay AID686978 (National Center for Advancing Translational Sciences (NCATS), 2013).
